The values below come from PubChem BioAssay AID1304 (The Scripps Research Institute Molecular Screening Center, 2008).

Hit rate of the full screen: of about 220,000 compounds, about 800 (0.36%) were called active. Rule as the data show it: active = activation above about 33% (passing the limit was not always enough); inactive = the rest. What follows is part of a selection rich in actives, with near analogues and random picks from the rest.

The target of the assay is Neuropeptide Y receptor type 1 (Homo sapiens) (UniProt P25929). Nature of the assay: NPY-Y1 receptor potentiators or agonists, primary screen, cell-based (AID 1304).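 Also: cells stimulated with NPY at EC10 then isoproterenol at EC100; 0% = low agonist plus stimulus and 100% = saturating agonist plus stimulus.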 Particulars: NPY-Y1 expressing cells, potentiator/agonist activation; at 3.6 µM; hits give high values.
Sequence of Neuropeptide Y receptor type 1 (Homo sapiens) (P25929 whole entry, looked up): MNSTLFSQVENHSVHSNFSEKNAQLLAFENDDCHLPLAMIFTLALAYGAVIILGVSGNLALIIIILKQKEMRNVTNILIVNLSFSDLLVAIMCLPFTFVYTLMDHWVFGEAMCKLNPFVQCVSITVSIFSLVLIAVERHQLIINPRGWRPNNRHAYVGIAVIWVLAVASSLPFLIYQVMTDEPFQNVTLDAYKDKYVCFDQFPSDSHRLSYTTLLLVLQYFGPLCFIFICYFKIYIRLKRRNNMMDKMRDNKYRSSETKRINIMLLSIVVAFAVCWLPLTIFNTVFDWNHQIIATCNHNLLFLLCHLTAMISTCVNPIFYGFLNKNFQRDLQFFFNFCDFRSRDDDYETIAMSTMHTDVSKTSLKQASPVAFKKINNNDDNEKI
With `C=CCOc1ccc(/C=C2\SC(=S)N(CCC(=O)O)C2=O)cc1`, the activation was 6.81% (inactive).

With `COCCCNC(=O)c1ccc(CNS(=O)(=O)c2ccc(NC(C)=O)cc2)cc1`, the activation is 36.8% (active).

Regarding `O=C(Nc1nnc(Cc2ccc(Cl)cc2)s1)c1ccncc1`, the activation is -10.8% (inactive).

For `CSc1ccccc1C(=O)NCc1ccccc1`, the activation is 1.48% (inactive).

With `CCOC(=O)c1c(C)nc2c(c1C)c(=O)oc1ccccc12`, the activation was -22% (inactive).

As for `CC1=C/C(=N\S(=O)(=O)c2ccccc2)C(C(C)C)=CC1=O`, the activation is 2.13% (inactive).

Take `CC1=C/C(=N\OS(=O)(=O)c2ccccc2)C=CC1=O`: the activation is 44.8% (active).

Turning to `O=C(NCCc1csc(-c2ccccc2)n1)c1ccccc1F`, the activation is -10.8% (inactive).

For the compound `N#Cc1ccc(C(=O)Nc2nc(-c3cccs3)c(C(=O)C(F)(F)F)s2)cc1`, the activation is 45.4% (active).

Regarding `CCC(=O)N1c2ccccc2NC2=C(C(=O)CCC2)C1c1ccco1` (stereo unspecified), the activation is 19.7% (inactive).

Regarding `Cc1coc2cc3oc(=O)c(CCC(=O)O)c(C)c3cc12`, the activation was -7.91% (inactive).

As to `COc1ccccc1N(C)S(=O)(=O)c1ccc(Cl)c(C(=O)N2CCC(C(N)=O)CC2)c1`, the activation was 29.7% (inactive).

In the case of `Cn1nc(C(F)(F)F)cc1C(=O)O`, the activation is -6.07% (inactive).

With `O=c1c(/C=N/O)coc2ccc(Cl)cc12`, the activation is 19.5% (inactive).

As to `COc1ccc(C(=O)Nc2ccc(-n3nncc3C(C)(C)C)cc2)cc1`, the activation was 1.57% (inactive).

Consider `CCN(CC)CCNC(=O)C1c2ccccc2C(=O)N(C)C1c1cn(C)c2ccccc12` (stereo unspecified), for which the activation was 10.4% (inactive).

Turning to `CC(=O)NCC(O)c1ccc([N+](=O)[O-])cc1` (stereo unspecified), the activation is -3.81% (inactive).

As for `Cc1cc(C)c(NC(=O)c2oc3ccccc3c2COc2ccccc2)c(C)c1`, the activation is -49.2% (inactive).

On to `Cc1ccc(NC(=O)CCOc2ccccc2)cc1S(=O)(=O)Nc1ccccc1Cl`, for which the activation is 21.9% (inactive).

Regarding `COc1ccc(NC(=O)c2nc(-n3nc(C)cc3C)ccc2Cl)cc1Cl`, the activation was 9.04% (inactive).

In the case of `O=C(Cc1cccc2ccccc12)NNC(=O)Nc1ccc(Cl)cc1`, the activation is 5.16% (inactive).

For the compound `CCOc1ccc(/C=N/OCC(=O)NCc2cccs2)cc1`, the activation was -0.95% (inactive).

With `Oc1ccc(/C=N/Nc2ccc(C(F)(F)F)cn2)cc1O`, the activation was 54.9% (active).

With `CC(C)(C)NC(=O)Cn1c(SCC(=O)Nc2nccs2)nc2ccccc21`, the activation is -9.44% (inactive).

In the case of `O=c1oc(-c2ccco2)nc2sc3c(c12)CCCCC3`, the activation is 9.25% (inactive).

As to `O=C1c2cccc3cccc(c23)N1CN1CCN(c2ccccn2)CC1`, the activation was 11.2% (inactive).

Turning to `O=C(O)/C=C/C(=O)Nc1ccc(F)cc1F`, the activation was -9.35% (inactive).

Consider `COc1ccccc1C(c1nnnn1C(C)(C)C)N1CCN(Cc2ccccc2)CC1` (stereo unspecified), for which the activation was -17.5% (inactive).

`O=C(Nc1ccc(Cl)cn1)c1ccc2c(c1)OCCO2`: the activation is -6.11% (inactive).

On to `COC(=O)c1sc(C(F)(F)F)c(-c2ccccc2)c1S(=O)(=O)N(C)C`, for which the activation is 5.29% (inactive).

With `CN(C)CCCN(C(=O)COc1ccccc1)c1nc2c(Cl)cccc2s1`, the activation was -13.9% (inactive).

For `COC(=O)c1ccc(NC(=O)CN(c2ccc(C)cc2)S(=O)(=O)c2c(C)n[nH]c2C)cc1`, the activation was 38.8% (active).

Regarding `CCCCCCCCc1c(O)nc(-n2[nH]c(C)c(CCO)c2=O)[nH]c1=O`, the activation is 11.5% (inactive).

For `O=C(Nc1cccc(S(=O)(=O)Nc2ccc(Cl)cc2)c1)c1ccc2c(c1)OCCO2`, the activation is 43.8% (active).

Turning to `O=C(c1cc(COc2c(F)cccc2F)on1)N1CCSCC1`, the activation is 3.08% (inactive).

As for `Cc1ccccc1NC(=O)NNC(=O)OC(C)(C)C`, the activation was -4.21% (inactive).

On to `O=C(COc1ccc([N+](=O)[O-])cc1)Nc1ccc(N2CCCC2)cc1`, for which the activation was -4.81% (inactive).

As to `COc1ccc(C(=O)COC(=O)c2nn(C)c(=O)c3ccccc23)c(OC)c1`, the activation was -10.6% (inactive).

For `O=[N+]([O-])c1cc(Cl)cc(/C=N/NC(=S)Nc2cc(S(=O)(=O)N3CCOCC3)ccc2Cl)c1O`, the activation was 77.5% (active).

For the compound `O=S(=O)(Nc1ccccn1)c1cccc(S(=O)(=O)c2ccc(Cl)cc2)c1`, the activation was -10.4% (inactive).

Take `O=C(Nc1ccc(F)cc1F)N1CCCN(CCOc2ccccc2)CC1`: the activation is 4.67% (inactive).

Turning to `Cc1cc(Cl)ccc1NC(=S)NCCCN1CCCC1=O`, the activation is 3.39% (inactive).

In the case of `O=C(Nc1cccc(S(=O)(=O)N2CCCCC2)c1)c1ccc2c(c1)OCO2`, the activation is -8.28% (inactive).

Turning to `COC(=O)c1sccc1NC(=S)Nc1ccc(C)cc1`, the activation is -0.64% (inactive).

With `CCC(CC)C(=O)N1CCN(c2cccc(C)c2C)CC1`, the activation was -14.7% (inactive).

Take `Cc1noc(COc2ccccc2OCc2onc(C)c2Cl)c1Cl`: the activation was -31.2% (inactive).

For `Cc1ccc(OCC(O)CN2CCN(CC(O)COc3ccc(C)cc3Cl)CC2)c(Cl)c1` (stereo unspecified), the activation was 6.61% (inactive).

Consider `O=C1/C(=C/c2coc3ccc(O)cc3c2=O)SC(=S)N1c1ccccc1`, for which the activation was 47% (active).

In the case of `OC(COCC1COc2ccccc2O1)CN1CCN(c2ccc(F)cc2)CC1` (stereo unspecified), the activation was 74.5% (active).

For the compound `O=C(N/N=C/c1ccc([N+](=O)[O-])o1)c1cccc(S(=O)(=O)N2CCOCC2)c1`, the activation was -11.9% (inactive).

In the case of `CCOc1ccc(C2NC(=S)NC3=C2CCc2ccccc23)cc1` (stereo unspecified), the activation was 10.5% (inactive).

Consider `CCCCC(=O)Nc1cc(C)c2c(=O)oc3ccccc3c2n1`, for which the activation is 4.38% (inactive).

Take `O=C1CC(c2cccc(Cl)c2)CC(O)=C1C=Nc1ccccc1` (stereo unspecified): the activation was -11.9% (inactive).

On to `CCOc1ccc2c(=O)c(-c3ccc4c(c3)OCCCO4)c(C)oc2c1`, for which the activation was 2.42% (inactive).

Consider `COc1ccc(C(=O)OCC(=O)NC(=O)CCSc2ccccc2)cc1`, for which the activation was -33.3% (inactive).

With `CC(O)c1nc2c(c(=O)n(C)c(=O)n2C)n1C` (stereo unspecified), the activation was 11.7% (inactive).
